# Bioassay records deposited in PubChem BioAssay by National Center for Advancing Translational Sciences (NCATS).
# TDP1 cell CPT: DT40-hTDP1 cell growth loss with CPT. chicken DT40 Tdp1-/-;hTDP1 cells + 20 nM CPT, ATP luminescence, 48 h. Potency, µM (titrated, usually from 46.2 µM), without a hit: at the highest dose activity change, negative = growth inhibition, hits mostly inhibitors. hit rate 12% among 420,000; further: potency means the concentration at half of the fitted maximal effect; on the % scale 0 is the no-effect control and ±100 the full control effect; nearly all actives have a fitted effect of over 55% in size
#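 Cell growth measured by CellTiter-Glo luminescence after a minimum 48 h, 37 C compound exposure with 20 nM CPT in Tdp1-knockout DT40 cells stably expressing hTDP1, seeded 400/well; qHTS titration format.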
# HepG2 tox: counter-screen for TGF-b inhibitors: cytotoxicity in HepG2 cells | HepG2 CAGA-GFP viability, ATP luminescence, 18 h | Potency, µM (highest dose often 46.1 µM), for inactives: top-dose activity change, negative = cytotoxicity, actives largely listed as cytotoxic | hit rate 0.76% among 410,000 | AID 588856; further: potency means the concentration at half of the fitted maximal effect
#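 HepG2 CAGA-GFP cells (1000/well, DMEM with 1% FBS) received compound, then TGF-beta at 500 pg/mL final, and were incubated 18 hours at 37 degrees C. Viability was read by CellTiter-Glo luminescence. Media-only wells were set as complete cell-killing and DMSO as no toxicity.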
# S-ASM inh: inhibitors of human secretory acid sphingomyelinase; P17405; placental ASM, HMU-PC fluorogenic substrate, 60 min; Potency, µM (titrated, usually from 57.5 µM), without a hit: top-dose activity change, negative = inhibition, usual class: inhibitors; hit rate 0.006% among 340,000; further: potency means the concentration at half of the fitted maximal effect
# Target sequence (P17405 47-631 limits assumed): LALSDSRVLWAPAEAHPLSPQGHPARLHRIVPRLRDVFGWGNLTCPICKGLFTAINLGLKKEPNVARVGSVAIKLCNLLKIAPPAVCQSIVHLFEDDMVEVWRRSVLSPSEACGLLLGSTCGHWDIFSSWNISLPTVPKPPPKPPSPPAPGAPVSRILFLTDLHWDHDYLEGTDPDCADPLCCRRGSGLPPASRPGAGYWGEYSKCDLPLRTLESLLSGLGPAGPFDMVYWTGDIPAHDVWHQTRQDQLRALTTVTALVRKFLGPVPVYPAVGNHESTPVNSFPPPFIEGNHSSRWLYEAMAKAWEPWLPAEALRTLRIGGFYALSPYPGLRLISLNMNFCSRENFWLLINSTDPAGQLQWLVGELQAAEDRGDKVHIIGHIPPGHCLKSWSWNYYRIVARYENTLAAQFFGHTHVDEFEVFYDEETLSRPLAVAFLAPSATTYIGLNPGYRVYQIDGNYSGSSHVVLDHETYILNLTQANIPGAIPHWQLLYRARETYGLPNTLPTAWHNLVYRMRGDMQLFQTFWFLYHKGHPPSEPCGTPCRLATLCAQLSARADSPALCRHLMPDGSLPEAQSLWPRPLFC
#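 Human placenta-derived ASM preincubated with compound 10 min at room temperature, then reacted with 9 uM (final) fluorogenic HMU-PC substrate for 60 min at 37 C. Stop solution raises pH to 10; fluorescence read at Ex 386/Em 447 nm.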
# IL1B secr inh: inflammasome signaling inhibition, IL-1 beta readout; AID 743279; activity change, % at 57.5 µM; THP-1 LPS/ATP IL-1B secretion, AlphaLISA, 16 h; stronger effect = lower value; hit rate 4.7% among 360,000; in the data active means activity change below about -50%; inconclusive means mostly about -30% to -49%; further: on the % scale 0 is the no-effect control and ±100 the full control effect
#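 THP-1 cells pretreated 1 hr with compounds (up to 57.5 uM final), then stimulated with LPS (250 ng/mL final) plus ATP (1.25 mM final); secreted IL-1B measured by AlphaLISA after 16 hr, decreased signal indicating inhibition.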
# TGFb inhibitor: inhibitors of TGF-b signaling | HepG2 CAGA-GFP TGF-b/SMAD3 reporter, GFP fluorescence, 18 h; TGF-beta stimulated, 500 pg/mL final | Potency, µM (series often up to 46.1 µM), for inactives: at the top dose activity, negative = inhibition, hits mostly inhibitors | hit rate 1.2% among 410,000 | AID 588855; further: potency means the concentration at half of the fitted maximal effect; on the % scale 0 is the no-effect control and ±100 the full control effect; nearly all actives have a fitted effect of over 65% in size
#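 Inhibition of TGF-beta-driven CAGA-GFP reporter expression in HEPG2 cells is measured by cellular GFP fluorescence after 18 h stimulation with 500 pg/mL recombinant TGF-beta in 1% FBS medium at 37 degrees C.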
# DT40 TDP1 no CPT: qHTS for Inhibitors of human tyrosyl-DNA phosphodiesterase 1 (TDP1): qHTS in cells in absence of CPT. DT40 Tdp1-/- hTDP1 cells, no CPT, ATP luminescence, 48 h. Potency, µM (highest dose often 46.2 µM), for the others: at the top dose activity change, negative = growth inhibition, hits mostly inhibitors. hit rate 15% among 420,000; further: potency means the concentration at half of the fitted maximal effect; on the % scale 0 is the no-effect control and ±100 the full control effect; nearly all actives have a fitted effect of over 55% in size
#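 Chicken DT40 Tdp1-/- cells stably complemented with human TDP1 were seeded at 400 cells/well with DMSO in place of 20 nM camptothecin. After compound pinning, cells grew at least 48 hr at 37 °C; viability read by CellTiter-Glo luminescence.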
# * = called active by the depositor; i = inactive; ? = inconclusive; . = not tested or not shown; ! = repeats disagree. Only some compounds are listed: those with a hit (about 19% of all), similar ones and a draw of the others. Unless noted, the call rests on the fitted dose curve; in most records, active means well fitted curve in the direction sought with a large enough effect; inconclusive means small, poorly fitted or top-dose-only effect, or another doubt; inactive means no such curve, though single readings can be large; an effect the other way counts as inactive or inconclusive.
SMILES,TDP1 cell CPT,HepG2 tox,S-ASM inh,IL1B secr inh,TGFb inhibitor,DT40 TDP1 no CPT
COC(=O)C1=C(c2ccc(-c3ccccc3)c(F)c2)C[C@@H]2CC[C@H]1N2C(=O)NCCOc1ccc(OC)cc1,14.6µM*,4.4%,-12.5%,-25.1,?,14.6µM*
Cc1cc(-n2c(/C=C/c3ccc(Br)s3)nc3ccccc3c2=O)ccc1Br,14.6µM*,-35.1%,.,.,-29.7%,?
Fc1ccc(CNCCc2c[nH]c3ccccc23)cc1,?,-41.1%,-1.9%,-81.3*,-6.0%,4.61µM*
CCOC(=O)CC(SP1(=S)OCC2(CCCCC2)CO1)C(=O)OCC (stereo unspecified),-1.9%,-22.5%,2.5%,-6.6,-3.9%,-5.8%
Cc1c(C(=O)c2cccc3ccccc23)c2cccc3c2n1[C@H](CN1CCOCC1)CO3,2.91µM*!,-44.7%,-14.5%,-27.3,?,4.61µM*!
CC(C)[C@@]1(NC(=O)[C@@H]2C[C@@H]3c4cccc5[nH]cc(c45)C[C@H]3N(C)C2)O[C@@]2(O)[C@@H]3CCCN3C(=O)[C@H](Cc3ccccc3)N2C1=O,26.6µM*!,8.2%,35.0%,0.0,-2.8%,18.8µM*!
CCCNC(=O)N1[C@H]2CC[C@@H]1C(C(=O)OC)=C(c1cccc(Cl)c1)C2,?,2.7%,1.0%,39.1,1.7%,?
O=C(NCCc1ccccc1)c1ccc(CSc2nc3cccnc3n2Cc2ccc(F)cc2)cc1,?,-27.9%,.,.,-28.0%,14.6µM*
O=C(Oc1ccccc1)N1CCC2(CCCN(Cc3ccccc3)C2)CC1,4.1%,.,.,.,.,?
Cc1cccn2c(=O)cc(COc3cccc(NC(=O)COc4ccc(F)cc4)c3)nc12,?,2.7%,.,.,-20.5%,8.2µM*
CC(C)CCCC1(C)C=Cc2c(O)c3c(c(CCC(C)C)c2O1)OC12C(CC4CC1C(C)(C)OC2(CCC(C)C(=O)O)C4O)C3=O (stereo unspecified),-12.8%,.,.,.,.,-7.1%
COC(=O)C1=C(c2cccc(Cl)c2)C[C@@H]2CC[C@H]1N2C(=O)NCC1CC1,16.4µM*,-46.4%,-5.7%,22.3,-7.4%,?
O=C(N/N=C/c1ccccc1OC(=O)N1CCOCC1)c1cccs1,4.11µM*,-19.9%,0.5%,126.0,-20.7%,4.61µM*
Cc1c(C(=O)c2ccc3ccccc3c2)c2cccc3c2n1[C@H](CN1CCOCC1)CO3,11.9µM*,.,.,.,.,?
COC/C=C1\CN2C3C[C@@H]1[C@H]1COC4=Nc5cc(OC)c(OC)c(OC)c5[C@@]43C[C@@H]12,8.2%,-4.3%,-4.0%,-8.8,-4.1%,-10.4%
COC(=O)N1CCC2(CCN(CC(C)C)CC2)CC1,-7.0%,.,.,.,.,-11.4%
COC(=O)C1=C(c2ccc(-c3ccccc3)c(F)c2)C[C@@H]2CC[C@H]1N2C(=O)NCCNC(C)=O,20.6µM*,-6.0%,-6.8%,11.3,-10.9%,?
CCOC(=O)[C@]12Cc3c(cc(OC)c(OC)c3OC)[C@H]1N(C)C(=O)c1cc(OC)ccc12,10.3µM*,.,.,-74.3*,.,9.2µM*
Cc1nc2cc(-c3cccc(F)c3)nn2c(C)c1CCC(=O)N1CCC2(CC1)OCCO2,16.4µM*,-1.8%,-0.9%,0.0,0.9%,?
COc1ccc(NC(=O)c2oc3ccc(S(=O)(=O)N(C)C4CCCCC4)cc3c2C)cc1,10.3µM*,-13.3%,.,.,-28.0%,8.2µM*
CCN(CC)C(=O)c1ccc(NC(=O)COC(=O)c2ccc(Cl)s2)cc1,-6.1%,-20.3%,-2.3%,2.0,-2.1%,-1.4%
COc1cc(=O)n2c(c1C(=O)N(C)Cc1nonc1C)CCN(C(=O)C1C(C)(C)C1(C)C)CC2,14.2%,.,.,.,.,-11.2%
CN(C)CC#CCn1c2ccccc2c2ccccc21,-9.7%,-29.0%,-4.9%,?,?,?
CCCCn1c(N)c(C(=O)OCC2CCCO2)c2nc3ccccc3nc21 (stereo unspecified),18.4µM*,4.1%,i,-2.1,-9.1%,18.4µM*
FC(F)(F)c1ccccc1CNCCc1c[nH]c2ccccc12,?,-55.0%,1.8%,-4.2,-18.5%,14.6µM*
SMILES,TDP1 cell CPT,HepG2 tox,S-ASM inh,IL1B secr inh,TGFb inhibitor,DT40 TDP1 no CPT
CN(C)c1ccc([N+](=O)[O-])c([N+](=O)[O-])c1,?,-8.6%,-3.4%,-58.6*,8.3%,?
Cc1cc(/C=C/c2cccc3sc(C)[n+](CCCCI)c23)ccc1N(CCCl)CCCl,2µM*,-8.0%,.,.,?,1.58µM*
CCCOC(=O)c1c(N)n(Cc2cccs2)c2nc3ccccc3nc12,18.4µM*,0.5%,i,-3.3,-8.5%,?
O=C(CN1CCCC2CCCCC21)c1ccc(I)cc1 (stereo unspecified),-6.3%,-3.1%,.,.,4.7%,-2.4%
CCc1ccc(-n2c(SC(CC)C(=O)N(CC)CC)nc3n[nH]c(C)c3c2=N)cc1 (stereo unspecified),2.59µM*,-9.3%,.,.,?,2.59µM*
Cc1onc(-c2ccccc2)c1C(=O)N1CCC2(CC1)OCCO2,-15.0%,-22.7%,5.6%,-9.3,0.0%,3.2%
CC1(C)Cc2c(c(N3CCOCC3)nc3sc4c(NCc5ccccc5)nnnc4c23)CS1,16.4µM*,-11.7%,0.2%,-21.0,19.0%,23.1µM*
COc1ccc2ccccc2c1CNCCc1ccccc1,23.1µM*,-61.1%,0.8%,-54.6*,-9.9%,?
Clc1ccccc1C1=NCc2nncn2-c2sc(Br)cc21,6.7%,17.6%,1.6%,12.3,3.1%,-9.4%
CCCC[N+]1(C)[C@@H]2CC(OC(=O)[C@H](CO)c3ccccc3)C[C@H]1[C@@H]1O[C@@H]12 (stereo partly specified),-7.9%,2.0%,2.7%,27.8,3.4%,-15.2%
COc1cccc(CNCCc2c[nH]c3ccccc23)c1,?,-7.6%,-3.6%,-77.7*,0.0%,?
